Laboratory results taken from PubChem BioAssay (NCATS).
“And” between values parts separate entries of the source, which are not always exact repeats. Equal values may be shown once. Records with an inconclusive call do not appear. Where a call stands in place of a potency, no number is given. Unmarked numbers belong to inactive results. The source made the active and inactive calls. Calls come from the whole dose curve; as a rule, active = well fitted inhibition curve with a large enough effect; inconclusive = small, poorly fitted or top-dose-only effect; inactive = flat fitted curve, though single readings scatter.

Tests used:
[1] = qHTS profiling for inhibitors of Plasmodium falciparum proliferation (AID 504749); note: nearly all actives have a fitted effect of over 60% in size; conditions: P. falciparum in erythrocytes, SYBR Green DNA, 72 h
How it was run: (§1)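 Infected RBCs, 0.3% parasitemia/2.5% Hct final; cpd 72 h, 37 C, 5% CO2; lysis buffer with saponin/triton/SYBR Green I, o/n RT dark; FI 485/535; norm. to artemisinin (0.29 uM) and DMSO.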

[2] = tested on: 3D7; test: as above; conditions: P. falciparum in erythrocytes, SYBR Green DNA, 72 h; series mostly up to 28.7 µM
How it was run: as §1

[3] = tested on: 7G8; test: as above; conditions: P. falciparum in erythrocytes, SYBR Green DNA, 72 h; series mostly up to 28.7 µM
How it was run: as §1

[4] = tested on: AA1029; test: as above; conditions: P. falciparum in erythrocytes, SYBR Green DNA, 72 h; series mostly up to 28.7 µM
How it was run: as §1

[5] = tested on: AS120; test: as above; conditions: P. falciparum in erythrocytes, SYBR Green DNA, 72 h; series mostly up to 28.7 µM
How it was run: as §1

[6] = tested on: ATS189; test: as above; conditions: P. falciparum in erythrocytes, SYBR Green DNA, 72 h; series mostly up to 28.7 µM
How it was run: as §1

[7] = at 28.7 µM (top of the series), parasite line A
[8] = at 28.7 µM (top of the series), parasite line B
[9] = at 12.8 µM (top of the series), parasite line A
[10] = at 12.8 µM (top of the series), parasite line B
Potency is the fitted concentration of half-maximal effect.

| SMILES | activity, negative = inhibition [1, 7] | activity, negative = inhibition [1, 8] | Potency [2] | Potency [3] | Potency [4] | Potency [5] | Potency [6] | activity, negative = inhibition [1, 9] [%] | activity, negative = inhibition [1, 10] [%] | Potency ([1]; parasite line A) | Potency ([1]; parasite line B) |
| --- | --- | --- | --- | --- | --- | --- | --- | --- | --- | --- | --- |
| COc1cc(C(=O)N2CCOCC2)cc(OC)c1OC | 13.6% and -1.06% | 0.0617% and 7.6% | inactive | inactive | inactive | inactive | inactive | – | – | – | – |
| O=C(O)CN1C(=O)c2cccc3cccc(c23)C1=O | -2.87% | 1.81% | inactive | inactive | inactive | inactive | inactive | – | – | – | – |
| O=C(Oc1ccccc1C(=O)O)c1ccccc1O | 0.597% | 10.5% | inactive | inactive | inactive | inactive | inactive | – | – | – | – |
| O=c1[nH]c(=O)c2[nH]c(=O)[nH]c2[nH]1 | -3.55% | 2.26% | inactive | inactive | inactive | inactive | inactive | – | – | – | – |
| CC(O)COc1ccccc1 (stereo not drawn) | 5.76% | 0.212% | inactive | inactive | inactive | inactive | inactive | – | – | – | – |
| O=C(O)CC(O)C(=O)O (stereo not drawn) | 10.4% | 3.5% | inactive | inactive | inactive | inactive | inactive | – | – | – | – |
| Nc1ccc(S(=O)(=O)Nc2ccccc2)cc1 | -9.52% | 11.6% | inactive | inactive | inactive | inactive | inactive | – | – | – | – |
| Cc1cc2c(cc1S(N)(=O)=O)S(=O)(=O)CCC2 | – | – | inactive | inactive | inactive | inactive | inactive | -1.89 | 2.51 | – | – |
| Nc1nc2c(ncn2CCC(CO)CO)c(=O)[nH]1 | 3.65% | -4.23% | inactive | inactive | inactive | inactive | inactive | – | – | – | – |
| COc1ccc2c(c1)C(=O)N(CCc1ccc(S(=O)(=O)NC(=O)NC3CCCCC3)cc1)C(=O)C2(C)C | – | – | inactive | inactive | inactive | inactive | inactive | 4.32 | -5.51 | – | – |
| CC(O)CN(CCN(CC(C)O)CC(C)O)CC(C)O (stereo not drawn) | 7.8% | -1.51% | inactive | inactive | inactive | inactive | inactive | – | – | – | – |
| CCN(CC)CCSC(=O)C(c1ccccc1)c1ccccc1 | 10.5% and 6.38% | -0.418% and -7.05% | inactive | inactive | inactive | inactive | inactive | – | – | – | – |
| CCCCOc1cc(C(=O)OCCN(CC)CC)ccc1N | – | – | inactive | inactive | inactive | inactive | inactive | 8.11 | 4.89 | – | – |
| C[C@H](N)[C@H](O)c1cccc(O)c1 | – | – | inactive | inactive | inactive | inactive | inactive | 4.05 | -0.641 | – | – |
| O=C(CCCN1CCN(c2ccccn2)CC1)c1ccc(F)cc1 | -3.57% | 15.4% | inactive | inactive | inactive | inactive | inactive | – | – | – | – |
| CC1(C)OC(=O)NC1=O | 17.2% | 21.8% | inactive | inactive | inactive | inactive | inactive | – | – | – | – |
| CCCCCCCCCCCCCCCCCCOCC(O)CO (stereo not drawn) | 11.2% | 11.4% | inactive | inactive | inactive | inactive | inactive | – | – | – | – |

| SMILES | activity, negative = inhibition [1, 7] | activity, negative = inhibition [1, 8] | Potency [2] | Potency [3] | Potency [4] | Potency [5] | Potency [6] | activity, negative = inhibition [1, 9] [%] | activity, negative = inhibition [1, 10] [%] | Potency ([1]; parasite line A) | Potency ([1]; parasite line B) |
| --- | --- | --- | --- | --- | --- | --- | --- | --- | --- | --- | --- |
| CCCCCCCCCCCCOS(=O)(=O)O | 2.98% | -1.46% | inactive | inactive | inactive | inactive | inactive | – | – | – | – |
| O=c1cc[nH]c(=O)[nH]1 | 9.07% | 2.41% | inactive | inactive | inactive | inactive | inactive | – | – | – | – |
| NC(=O)NC(=O)Cc1ccccc1 | 2.68% | -4.74% | inactive | inactive | inactive | inactive | inactive | – | – | – | – |
| CCn1cc(C(=O)O)c(=O)c2cnc(N3CCNCC3)nc21 | – | – | inactive | inactive | inactive | inactive | inactive | 7.13 | -22.6 | – | – |
| N[C@@H](CSCCCO)C(=O)O | -6.32% | -2.52% | inactive | inactive | inactive | inactive | inactive | – | – | – | – |
| COc1cc2[nH]c(=O)[nH]c(=O)c2cc1OC | – | – | inactive | inactive | inactive | inactive | inactive | -1.12 | -2.32 | – | – |
| CCOC(=O)[C@H](CCc1ccccc1)N[C@@H](C)C(=O)N1C(=O)N(C)C[C@H]1C(=O)O | 8.56% | 16.1% | inactive | inactive | inactive | inactive | inactive | – | – | – | – |
| Cc1cccc(C)c1NC(=O)CN(CC(=O)O)CC(=O)O | 13.4% | 2.17% | inactive | inactive | inactive | inactive | inactive | – | – | – | – |
| CCCn1cnc2c1c(=O)n(CCCCC(C)=O)c(=O)n2C | -5.61% | -0.0808% | inactive | 11.2 µM (active) | inactive | inactive | inactive | – | – | – | – |
| CCN(CC)CCNC(=O)c1cc(Cl)c(N)cc1OC | 11.7% | -3.16% | inactive | inactive | inactive | inactive | inactive | – | – | – | – |
| NS(=O)(=O)c1cc2c(cc1Cl)NC(CSCc1ccccc1)=NS2(=O)=O | – | – | inactive | inactive | inactive | inactive | inactive | 2.74 | 12.8 | – | – |
| NC(=O)NNc1ccccc1 | -7.35% and 18% | 13.9% and 11.9% | inactive | inactive | inactive | inactive | inactive | – | – | – | – |
| Oc1cn2c(n1)Nc1ccc(Cl)c(Cl)c1C2 | 7.35% | -8.41% | inactive | inactive | inactive | inactive | inactive | – | – | – | – |
| NC(CSCC(=O)O)C(=O)O (stereo not drawn) | -7.77% | -0.351% | inactive | inactive | inactive | inactive | inactive | – | – | – | – |
| C[C@@H]1CN(c2c(F)c(F)c3c(=O)c(C(=O)O)cn(C4CC4)c3c2F)C[C@H](C)N1 | 9.49% | 3.41% | inactive | inactive | inactive | inactive | inactive | – | – | – | – |
| COc1cc(C)c(Cc2cnc(N)nc2N)cc1OC | – | – | – | – | – | – | – | – | – | 4.47 µM (active) | 11.2 µM (active) |
| CNCCCC1c2ccccc2C=Cc2ccccc21 | – | – | – | – | – | – | – | 3.94 | -1.98 | – | – |
